Source: PubChem BioAssay AID1159580 (chemical genetic matrix, 2015)
Several values for one entry are separate records, joined by “and”; a condition that tells them apart may be missing. Equal entries are not always repeated. Screen size: about 5,500 compounds; about 2,000 (36%) were called active. Not shown: some 18% with an inconclusive outcome. Rule as the data show it: active = normalized growth mostly below about 0.91 (no sharp cut-off); inconclusive = no clear call, values can overlap the other calls; inactive = mostly above about 0.92. This is one part of the list.

Experiment: chemical genetic growth profiling, strain panel (AID 1159580);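 also: tested at 20 µM; growth read once vehicle control cultures reached saturation at 30 °C; 1 = growth at the plate median or of vehicle wells; lower values mean less growth of the strain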
Details: S. cerevisiae deletion strains, growth OD

Measured: normalized growth

CCCCCC1C(=O)CCC1CC(=O)O (stereo unspecified)
inactive: locus YAL013W, strain DEP1, stronger effect = lower value 0.997 | locus YAL021C, strain ccr4, stronger effect = lower value 0.984 | locus YAL026C, strain drs2, stronger effect = lower value 0.994 | locus YAL030W, strain snc1, stronger effect = lower value 0.984 | locus YBL061C, strain skt5, stronger effect = lower value 0.988 | locus YBR009C, strain hhf1, stronger effect = lower value 1.01 | locus YBR021W, strain FUR4, stronger effect = lower value 0.991 | locus YBR023C, strain chs3, stronger effect = lower value 0.99 | locus YBR171W, strain sec66, stronger effect = lower value 1 | locus YBR229C, strain ROT2, stronger effect = lower value 1 | locus YBR231C, strain swc5, stronger effect = lower value 1 | locus YBR279W, strain paf1, stronger effect = lower value 0.98 | locus YCL011C, strain gbp2, stronger effect = lower value 0.995 | locus YCL016C, strain dcc1, stronger effect = lower value 0.98 | locus YCL029C, strain bik1, stronger effect = lower value 0.998 | locus YCL061C, strain MRC1, stronger effect = lower value 0.991 | locus YCL069W, strain vba3, stronger effect = lower value 0.995 | locus YCR088W, strain abp1, stronger effect = lower value 0.976 | locus YDL005C, strain med2, stronger effect = lower value 0.982 | locus YDL035C, strain GPR1, stronger effect = lower value 1.01 | locus YDL040C, strain nat1, stronger effect = lower value 0.995 | locus YDL074C, strain BRE1, stronger effect = lower value 1.01 | locus YDL101C, strain DUN1, stronger effect = lower value 1.01 | locus YDL134C, strain PPH21, stronger effect = lower value 1.06 | locus YDL185W, strain tfp1, stronger effect = lower value 0.974 | locus YDL192W, strain arf1, stronger effect = lower value 0.986 | locus YDR001C, strain nth1, stronger effect = lower value 0.986 | locus YDR069C, strain doa4, stronger effect = lower value 1.01 | locus YDR101C, strain arx1, stronger effect = lower value 0.99 | locus YDR137W, strain rgp1, stronger effect = lower value 0.998 | locus YDR150W, strain NUM1, stronger effect = lower value 1.02 | locus YDR159W, strain sac3, stronger effect = lower value 0.997 | locus YDR162C, strain NBP2, stronger effect = lower value 1.04 | locus YDR195W, strain ref2 0.999 | locus YDR297W, strain sur2, stronger effect = lower value 0.988 | locus YDR318W, strain mcm21, stronger effect = lower value 0.992 | locus YDR334W, strain swr1, stronger effect = lower value 0.981 | locus YDR335W, strain msn5, stronger effect = lower value 0.981 | locus YDR388W, stronger effect = lower value 0.994 | locus YDR392W, strain spt3, stronger effect = lower value 0.91 | locus YDR502C, strain sam2, stronger effect = lower value 1.01 | locus YEL003W, strain gim4, stronger effect = lower value 0.987 | locus YEL037C, strain rad23, stronger effect = lower value 0.972 | locus YEL061C, strain CIN8 (second series), stronger effect = lower value 0.984 | locus YEL061C, strain CIN8, stronger effect = lower value 1 | locus YER015W, strain faa2, stronger effect = lower value 0.983 | locus YER016W, strain bim1, stronger effect = lower value 0.984 | locus YER110C, stronger effect = lower value 0.982 | locus YER111C, strain swi4, stronger effect = lower value 0.975 | locus YER155C, strain BEM2 (second series), stronger effect = lower value 0.982 | locus YER155C, strain BEM2, stronger effect = lower value 0.989 | locus YER167W, strain BCK2, stronger effect = lower value 1.01 | locus YFR010W, strain ubp6, stronger effect = lower value 0.987 | locus YGL078C, strain dbp3, stronger effect = lower value 0.988 | locus YGL086W, strain mad1, stronger effect = lower value 0.994 | locus YGL167C, strain pmr1, stronger effect = lower value 0.986 | locus YGL173C, strain kem1, stronger effect = lower value 0.989 | locus YGL227W, strain vid30, stronger effect = lower value 0.998 | locus YGL240W, strain doc1, stronger effect = lower value 0.998 | locus YGL248W, strain PDE1, stronger effect = lower value 0.998 | locus YGL253W, strain hxk2, stronger effect = lower value 0.996 | locus YGR135W, strain pre9, stronger effect = lower value 0.994 | locus YGR252W, strain gcn5, stronger effect = lower value 0.993 | locus YHR013C, strain ard1, stronger effect = lower value 0.972 | locus YHR027C, strain rpn1, stronger effect = lower value 0.98 | locus YHR030C, strain SLT2, stronger effect = lower value 0.992 and 0.982 | locus YHR079C, strain IRE1 (second series), stronger effect = lower value 0.987 | locus YHR079C, strain IRE1, stronger effect = lower value 0.99 | locus YHR094C, strain hxt1, stronger effect = lower value 0.969 | locus YHR129C, strain ARP1, stronger effect = lower value 1 | locus YHR142W, strain chs7, stronger effect = lower value 0.973 | locus YHR200W, strain rpn10, stronger effect = lower value 0.988 | locus YIL066C, strain RNR3, stronger effect = lower value 1.03 | locus YIL073C, strain SPO22, stronger effect = lower value 1.04 | locus YIL125W, strain kgd1, stronger effect = lower value 0.985 | locus YIR030C, strain dcg1, stronger effect = lower value 0.986 | locus YJL092W, strain hpr5, stronger effect = lower value 0.983 | locus YJL095W, strain BCK1 (second series), stronger effect = lower value 0.993 | locus YJL095W, strain BCK1, stronger effect = lower value 1.05 and 0.989 | locus YJL115W, strain asf1, stronger effect = lower value 0.973 | locus YJL129C, strain trk1, stronger effect = lower value 0.961 | locus YJL134W, strain LCB3, stronger effect = lower value 0.991 | locus YJL154C, strain vps35, stronger effect = lower value 0.982 | locus YJL164C, strain tpk1, stronger effect = lower value 0.998 | locus YJL166W, strain qcr8, stronger effect = lower value 0.996 | locus YJL168C, strain set2, stronger effect = lower value 0.991 | locus YJL187C, strain SWE1 (second series), stronger effect = lower value 1.02 | locus YJL187C, strain SWE1, stronger effect = lower value 0.984 | locus YJR043C, strain POL32, stronger effect = lower value 1.03 | locus YJR066W, strain TOR1, stronger effect = lower value 0.967 | locus YKL009W, strain mrt4, stronger effect = lower value 0.972 | locus YKL068W, stronger effect = lower value 0.981 | locus YKL085W, strain MDH1 (second series), stronger effect = lower value 0.992 | locus YKL085W, strain MDH1, stronger effect = lower value 0.992 | locus YKL160W, strain elf1, stronger effect = lower value 0.978 | locus YKL190W, strain CNB1, stronger effect = lower value 1 | locus YKR001C, strain vps1, stronger effect = lower value 0.987 | locus YKR026C, strain gcn3, stronger effect = lower value 0.985 | locus YKR091W, strain srl3, stronger effect = lower value 0.98 | locus YLL001W, strain dnm1, stronger effect = lower value 0.961 | locus YLL026W, stronger effect = lower value 0.994 | locus YLL041C, strain sdh2, stronger effect = lower value 0.989 | locus YLR027C, strain aat2, stronger effect = lower value 0.984 | locus YLR039C, strain RIC1, stronger effect = lower value 1.06 | locus YLR058C, strain SHM2, stronger effect = lower value 1.01 | locus YLR102C, strain apc9, stronger effect = lower value 0.978 | locus YLR113W, strain HOG1, stronger effect = lower value 0.95 | locus YLR221C, strain rsa3, stronger effect = lower value 0.993 | locus YLR258W, strain gsy2, stronger effect = lower value 0.986 | locus YLR262C, strain YPT6 (second series), stronger effect = lower value 0.99 | locus YLR262C, strain YPT6, stronger effect = lower value 1.07 | locus YLR268W, strain sec22, stronger effect = lower value 1 | locus YLR320W, strain mms22, stronger effect = lower value 0.967 | locus YLR330W, strain CHS5, stronger effect = lower value 0.993 | locus YLR342W, strain FKS1 (second series), stronger effect = lower value 1.02 | locus YLR342W, strain FKS1, stronger effect = lower value 0.982 | locus YLR357W, strain rsc2, stronger effect = lower value 0.994 | locus YLR370C, strain arc18, stronger effect = lower value 0.983 | locus YLR371W, strain rom2, stronger effect = lower value 0.987 | locus YLR384C, strain iki3, stronger effect = lower value 0.978 | locus YLR418C, strain cdc73, stronger effect = lower value 0.989 | locus YML016C, strain PPZ1, stronger effect = lower value 0.995 | locus YML032C, strain rad52, stronger effect = lower value 0.987 | locus YML120C, strain ndi1, stronger effect = lower value 0.99 | locus YML124C, strain tub3, stronger effect = lower value 0.985 | locus YMR058W, strain fet3, stronger effect = lower value 0.983 | locus YMR078C, strain ctf18, stronger effect = lower value 1.01 | locus YMR125W, strain sto1, stronger effect = lower value 0.965 | locus YMR129W, stronger effect = lower value 0.989 | locus YMR205C, strain PFK2, stronger effect = lower value 0.969 | locus YMR223W, strain ubp8, stronger effect = lower value 0.994 | locus YMR231W, strain pep5, stronger effect = lower value 0.983 | locus YMR307W, strain GAS1, stronger effect = lower value 1.06 | locus YNL067W, strain RPL9B, stronger effect = lower value 1.04 | locus YNL071W, strain lat1, stronger effect = lower value 0.99 | locus YNL128W, strain TEP1, stronger effect = lower value 1 | locus YNL183C, strain NPR1, stronger effect = lower value 0.931 | locus YNL209W, strain ssb2, stronger effect = lower value 0.995 | locus YNL233W, strain BNI4, stronger effect = lower value 1.03 | locus YNL248C, strain rpa49, stronger effect = lower value 0.99 | locus YNL250W, strain rad50, stronger effect = lower value 0.976 | locus YNL271C, strain bni1, stronger effect = lower value 0.969 | locus YNL298W, strain CLA4, stronger effect = lower value 0.968 | locus YNL307C, strain MCK1, stronger effect = lower value 0.989 | locus YNL322C, strain KRE1 (second series), stronger effect = lower value 0.972 | locus YNR049C, strain mso1, stronger effect = lower value 0.984 | locus YNR052C, strain pop2, stronger effect = lower value 0.975 | locus YOL006C, strain TOP1, stronger effect = lower value 1.02 | locus YOL012C, strain htz1 1.21 | locus YOL147C, strain pex11, stronger effect = lower value 0.986 | locus YOR001W, strain rrp6, stronger effect = lower value 0.997 | locus YOR061W, strain CKA2, stronger effect = lower value 0.996 | locus YOR069W, strain VPS5, stronger effect = lower value 0.993 | locus YOR070C, strain gyp1, stronger effect = lower value 0.99 | locus YOR080W, strain dia2, stronger effect = lower value 0.987 | locus YOR083W, strain WHI5, stronger effect = lower value 0.959 | locus YOR106W, strain vam3, stronger effect = lower value 0.987 | locus YOR136W, strain idh2, stronger effect = lower value 0.982 | locus YOR144C, strain elg1, stronger effect = lower value 0.994 | locus YOR184W, strain ser1, stronger effect = lower value 1.02 | locus YOR231W, strain MKK1, stronger effect = lower value 1.01 | locus YOR265W, strain rbl2, stronger effect = lower value 0.989 | locus YOR270C, strain vph1, stronger effect = lower value 0.961 | locus YOR290C, strain snf2, stronger effect = lower value 0.916 | locus YOR316C, strain cot1, stronger effect = lower value 0.981 | locus YPL051W, strain arl3, stronger effect = lower value 0.982 | locus YPL055C, strain LGE1, stronger effect = lower value 1.06 | locus YPL078C, strain atp4, stronger effect = lower value 0.979 | locus YPL106C, strain sse1, stronger effect = lower value 0.99 | locus YPL240C, strain hsp82, stronger effect = lower value 0.985 | locus YPL256C, strain CLN2, stronger effect = lower value 0.964 | locus YPR119W, strain clb2, stronger effect = lower value 0.988 | locus YPR141C, strain kar3, stronger effect = lower value 0.981 | locus YPR163C, strain tif3, stronger effect = lower value 0.978 | locus YPR167C, strain met16, stronger effect = lower value 0.997 | strain wtn01, stronger effect = lower value 1.01
